A short description of assay [1]: binders of probe aFSTL3 on microarray, primary screen, stem cell growth factor project, biochemical, small-molecule microarray, fluorescence 635/667 (AID 1064).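 Note: measures binding of the biotinylated anti-FSTL3 antibody to printed compounds.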 As to conditions: higher = more signal.
Assay [2] can be described thus: binders from COS7 lysate, DM2A8 probe, primary screen, torsin A project, cell lysate, small-molecule microarray, fluorescence 635/667 (AID 1065). Conditions: higher = more signal, COS7 lysate expressing mutant human TOR1A.
A short description of assay [3]: binders of probe aFGF2 on microarray, primary screen, stem cell growth factor project, biochemical, small-molecule microarray, fluorescence 635/667 (AID 1067).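 Note: measures binding of biotinylated aFGF2 protein to printed compounds on slides; z-score merges feature fluorescence and signal-to-noise across triplicate slides.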 As to conditions: higher = more signal.
Assay [4] in a line: binders of probe aFGF10 on microarray, primary screen, stem cell growth factor project, biochemical, small-molecule microarray, fluorescence 635/667 (AID 1071).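 Note: score merges 667 nm spot intensity and signal to noise from triplicate slides.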 Conditions: higher = more signal.
Assay [5] has as its target Neurogenic locus notch homolog protein 2 (Homo sapiens) (UniProt Q04721). In words: Notch2 binders on small-molecule microarrays, primary screen, biochemical, small-molecule microarray, 635 nm fluorescence, stem cell growth factors (AID 1073). Conditions: Notch2 binding, higher = more signal.
The target in assay [6] is Pro-neuregulin-1, membrane-bound isoform (Homo sapiens) (UniProt Q02297). In words: NRG1 binders on small-molecule microarrays, primary screen, psychiatric disease protein project, biochemical, small-molecule microarray, fluorescence 635/667 (AID 1075).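 Note: score combines 667 nm spot fluorescence with signal to noise.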 As to conditions: NRG1 binding, 635 nm fluorescence, higher = more signal.
Chain of Pro-neuregulin-1, membrane-bound isoform (Homo sapiens) (Q02297 whole entry, looked up, the tested form may be a part, canonical isoform): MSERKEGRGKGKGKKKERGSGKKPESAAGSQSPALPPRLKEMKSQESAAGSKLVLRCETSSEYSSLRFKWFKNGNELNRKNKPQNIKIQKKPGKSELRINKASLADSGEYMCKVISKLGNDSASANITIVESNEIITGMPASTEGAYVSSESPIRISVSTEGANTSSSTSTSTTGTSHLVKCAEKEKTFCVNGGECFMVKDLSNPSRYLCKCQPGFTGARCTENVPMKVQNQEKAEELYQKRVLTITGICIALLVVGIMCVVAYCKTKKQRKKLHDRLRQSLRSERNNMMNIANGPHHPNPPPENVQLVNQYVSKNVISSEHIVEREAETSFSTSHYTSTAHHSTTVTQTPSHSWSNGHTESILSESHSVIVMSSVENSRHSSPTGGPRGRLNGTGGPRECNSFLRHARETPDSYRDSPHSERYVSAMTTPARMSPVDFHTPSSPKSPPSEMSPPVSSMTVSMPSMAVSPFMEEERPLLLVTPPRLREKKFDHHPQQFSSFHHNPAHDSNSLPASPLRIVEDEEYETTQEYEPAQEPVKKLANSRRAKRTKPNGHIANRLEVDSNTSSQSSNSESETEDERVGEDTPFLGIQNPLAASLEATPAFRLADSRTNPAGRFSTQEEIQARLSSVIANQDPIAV
In assay [7] the test system is Neuregulin-1 EGF-like domain. In words: binders of neuregulin-1 EGF-like domain, primary screen, biochemical, small-molecule microarray, 635 nm fluorescence (AID 1081).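 Note: binding of the protein to compounds printed on small-molecule microarray slides.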 As to conditions: small-molecule microarray binding, higher = more signal.
Assay [8] can be described thus: FRG1 promoter luciferase signal modulators, primary screen, FRG1 inhibition for FSHD, cell-based, C2C12 myotubes, firefly/Renilla luciferase, luminescence (AID 1084). As to conditions: higher = more signal, called active from +8 up or from −8 down.
Assay [9] is described as follows: binders of probe aFST on microarray, primary screen, stem cell growth factor project, biochemical, small-molecule microarray, fluorescence 635/667 (AID 1086).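 Note: score merges 667 nm fluorescence with signal-to-noise of each printed compound spot.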 Conditions: higher = more signal.
A short description of assay [10]: binders of probe aHhip on microarray, primary screen, stem cell growth factor project, biochemical, small-molecule microarray, fluorescence 635/667 (AID 1087).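 Note: score merges spot fluorescence at 667nm with spot signal to noise ratio.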 Conditions: higher = more signal.
Assay [11] deals with PRMT1 (protein arginine N-methyltransferase 1). In words: PRMT1 binders on small-molecule microarrays, primary screen, biochemical, small-molecule microarray, 635 nm fluorescence (AID 1088).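 Note: binding of Prmt1 protein to compounds spotted on small-molecule microarray slides.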 Conditions: small-molecule microarray binding, higher = more signal.
Assay [12] is described as follows: yeast growth modulation, basal conditions, primary screen, YJM789 clinical isolate, OD600, 24 h (AID 1089).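 Note: growth of clinical yeast isolate S. cerevisiae YJM 789 seeded 1000 cells per well; test concentration not given here.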 Conditions: S. cerevisiae YJM789 growth, higher = more signal, called active from +8 up or from −8 down.
The nature of assay [13]: fission yeast growth modulation, primary screen, strain 972, OD600, 24 h, no modulator (AID 1090).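 Note: basal condition with compound alone and no growth modifier present; test concentration not given here.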 As to conditions: S. pombe 972 growth, higher = more signal, called active from +8 up or from −8 down.
A short description of assay [14]: S. cerevisiae growth modulation with rapamycin, primary screen, strain BY4716, OD600, 96 h (AID 1091). Note: test concentration not given here. As to conditions: higher = more signal, called active from +8 up or from −8 down.
In assay [15] the target is Torsin-1A-interacting protein 2 (Homo sapiens) (UniProt Q8NFQ8). In words: LULL1 binders on small-molecule microarray, primary screen, cell lysate, human LULL1 lysate, 635/667 nm fluorescence (AID 1092).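 Note: probe is lysate of COS7 cells overexpressing human LULL1; score merges per-feature 667 nm fluorescence with signal-to-noise.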 As to conditions: hLULL1 lysate binding, 635 nm fluorescence, higher = more signal.
Chain of Torsin-1A-interacting protein 2 (Homo sapiens) (Q8NFQ8 whole entry, looked up): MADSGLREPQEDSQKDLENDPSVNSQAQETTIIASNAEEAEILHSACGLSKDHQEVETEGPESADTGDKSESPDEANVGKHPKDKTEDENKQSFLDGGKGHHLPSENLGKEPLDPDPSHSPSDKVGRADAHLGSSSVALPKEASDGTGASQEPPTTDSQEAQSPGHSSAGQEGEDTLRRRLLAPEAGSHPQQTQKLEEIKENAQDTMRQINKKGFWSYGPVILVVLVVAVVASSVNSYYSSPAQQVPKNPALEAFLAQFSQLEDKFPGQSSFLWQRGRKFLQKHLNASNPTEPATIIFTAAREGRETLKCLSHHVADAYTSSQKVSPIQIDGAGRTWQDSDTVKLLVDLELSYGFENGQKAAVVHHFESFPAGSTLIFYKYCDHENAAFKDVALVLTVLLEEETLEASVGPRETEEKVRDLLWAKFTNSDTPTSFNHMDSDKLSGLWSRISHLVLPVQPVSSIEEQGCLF
Assay [16] is described as follows: E. coli growth modulation, two-sided OD650, primary screen, E. coli filamentation project, strain DRC41, 24 h (AID 1093).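 Note: MC1000 strain lacking acrAB efflux and sulA so SOS filamentation is blocked; test concentration not given here.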 As to conditions: OD650, 24 h, higher = more signal, called active from +8 up or from −8 down.
Assay [17] in a line: small-molecule microarray binders of probe aLefty2, primary screen, biochemical, biotinylated probe, 635/667 nm fluorescence (AID 1094).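 Note: score merges spot fluorescence near 667 nm with spot signal-to-noise ratio.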 Conditions: higher = more signal.
Assay [18] relates to Noggin (protein binding on small-molecule microarray). In words: Noggin binders on small-molecule microarray, primary screen, biochemical, 635/667 nm fluorescence (AID 1095).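 Note: score merges 667 nm feature fluorescence with signal to noise over triplicate slides.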 As to conditions: 635 nm fluorescence, higher = more signal.
Assay [19] addresses Neurogenic locus notch homolog protein 3 (Homo sapiens) (UniProt Q9UM47). In words: NOTCH3 binders on small-molecule microarray, primary screen, biochemical, 635/667 nm fluorescence (AID 1096). Conditions: NOTCH3 binding, 635 nm fluorescence, higher = more signal.
The nature of assay [20]: small-molecule microarray binders of probe aEGFR, primary screen, biochemical, biotinylated probe, 635/667 nm fluorescence (AID 1097).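 Note: probe is a biotinylated anti-EGFR antibody binding compounds printed on slides; score combines fluorescence near 667 nm and signal to noise of each spot.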 Conditions: higher = more signal.

The source made the active and inactive calls.

Chain of Neurogenic locus notch homolog protein 2 (Homo sapiens) (Q04721 whole entry, looked up, canonical isoform): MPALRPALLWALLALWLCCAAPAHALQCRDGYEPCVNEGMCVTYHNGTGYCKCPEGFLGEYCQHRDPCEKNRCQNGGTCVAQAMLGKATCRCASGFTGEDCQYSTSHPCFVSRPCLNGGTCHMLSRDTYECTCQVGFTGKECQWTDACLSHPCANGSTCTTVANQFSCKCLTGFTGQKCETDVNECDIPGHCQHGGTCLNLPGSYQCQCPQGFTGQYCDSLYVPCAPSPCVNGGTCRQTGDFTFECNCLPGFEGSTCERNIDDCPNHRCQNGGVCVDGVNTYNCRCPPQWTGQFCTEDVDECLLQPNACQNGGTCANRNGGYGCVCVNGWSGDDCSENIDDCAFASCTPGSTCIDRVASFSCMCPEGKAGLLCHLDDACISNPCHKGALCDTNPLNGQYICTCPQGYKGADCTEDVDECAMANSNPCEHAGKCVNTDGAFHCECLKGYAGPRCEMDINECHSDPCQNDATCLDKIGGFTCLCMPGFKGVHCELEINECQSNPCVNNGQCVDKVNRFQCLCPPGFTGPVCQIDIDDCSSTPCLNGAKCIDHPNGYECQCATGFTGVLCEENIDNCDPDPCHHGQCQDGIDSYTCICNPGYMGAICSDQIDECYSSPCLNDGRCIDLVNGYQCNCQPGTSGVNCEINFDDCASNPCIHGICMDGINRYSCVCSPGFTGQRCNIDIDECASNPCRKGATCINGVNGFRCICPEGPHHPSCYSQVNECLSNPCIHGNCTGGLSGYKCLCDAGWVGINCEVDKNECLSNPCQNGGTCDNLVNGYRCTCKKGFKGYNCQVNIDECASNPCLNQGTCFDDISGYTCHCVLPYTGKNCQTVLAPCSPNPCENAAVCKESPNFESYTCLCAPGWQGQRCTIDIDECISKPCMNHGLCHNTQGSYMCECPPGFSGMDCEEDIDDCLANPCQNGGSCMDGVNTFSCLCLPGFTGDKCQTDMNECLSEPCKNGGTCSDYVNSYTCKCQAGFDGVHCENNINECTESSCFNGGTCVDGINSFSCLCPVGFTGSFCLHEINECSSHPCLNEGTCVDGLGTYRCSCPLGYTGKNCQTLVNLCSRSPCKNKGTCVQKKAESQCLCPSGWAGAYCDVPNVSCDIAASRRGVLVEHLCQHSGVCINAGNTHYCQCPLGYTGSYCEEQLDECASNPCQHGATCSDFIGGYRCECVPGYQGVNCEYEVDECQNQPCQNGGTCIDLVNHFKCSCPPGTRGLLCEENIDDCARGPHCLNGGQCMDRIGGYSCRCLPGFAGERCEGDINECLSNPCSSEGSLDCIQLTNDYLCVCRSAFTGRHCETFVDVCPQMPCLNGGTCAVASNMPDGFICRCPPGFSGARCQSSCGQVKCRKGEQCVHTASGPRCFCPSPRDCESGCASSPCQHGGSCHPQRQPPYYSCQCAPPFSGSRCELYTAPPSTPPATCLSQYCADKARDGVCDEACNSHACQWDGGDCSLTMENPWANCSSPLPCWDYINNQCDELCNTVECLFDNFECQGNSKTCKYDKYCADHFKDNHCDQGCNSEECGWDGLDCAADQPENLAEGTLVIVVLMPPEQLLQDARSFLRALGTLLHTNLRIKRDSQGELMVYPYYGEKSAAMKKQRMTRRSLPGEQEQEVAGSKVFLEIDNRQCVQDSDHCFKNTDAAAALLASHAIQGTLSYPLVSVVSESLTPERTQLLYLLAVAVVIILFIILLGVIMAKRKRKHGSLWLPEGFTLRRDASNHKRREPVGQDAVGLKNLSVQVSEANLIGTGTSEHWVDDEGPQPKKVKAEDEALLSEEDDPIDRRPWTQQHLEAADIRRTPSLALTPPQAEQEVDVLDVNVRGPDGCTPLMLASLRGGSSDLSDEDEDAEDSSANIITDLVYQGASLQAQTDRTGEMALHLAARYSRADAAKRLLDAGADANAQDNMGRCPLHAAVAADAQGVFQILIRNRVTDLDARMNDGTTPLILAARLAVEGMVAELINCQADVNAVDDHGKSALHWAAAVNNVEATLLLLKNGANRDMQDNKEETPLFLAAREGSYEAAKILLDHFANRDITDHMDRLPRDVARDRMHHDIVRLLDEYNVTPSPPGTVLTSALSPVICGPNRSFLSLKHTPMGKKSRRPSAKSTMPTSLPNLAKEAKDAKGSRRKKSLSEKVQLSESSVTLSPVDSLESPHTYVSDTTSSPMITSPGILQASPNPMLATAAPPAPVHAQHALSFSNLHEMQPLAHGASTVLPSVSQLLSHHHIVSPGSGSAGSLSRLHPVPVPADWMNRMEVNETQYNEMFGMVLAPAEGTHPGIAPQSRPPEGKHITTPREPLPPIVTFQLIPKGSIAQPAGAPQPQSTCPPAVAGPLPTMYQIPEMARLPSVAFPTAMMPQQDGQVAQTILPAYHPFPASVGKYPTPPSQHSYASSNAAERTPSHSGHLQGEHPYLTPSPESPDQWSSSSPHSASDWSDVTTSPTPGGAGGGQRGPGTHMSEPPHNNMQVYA

Regarding `O=C1O[C@H](c2ccccc2)[C@H](c2ccccc2)N2[C@H]1[C@@H](C(=O)NC[C@H](O)c1ccccc1)[C@]1(C(=O)Nc3ccccc31)[C@H]2c1ccccc1OCCO`, the composite z-score in [1] was 0.0095; in [2] it was 0.142; in assay [3], -0.0024; in [4], 0.555; in assay [5] it was 0.0225; in assay [6] it was 0.851. Besides, the composite z-score in assay [7] is 1.2; in assay [9], -0.821; in assay [10], -0.445; in assay [11], 1.55; in assay [15], 2.92; in [17], -0.181. In addition, the composite z-score in assay [18] is 1.71; in [19], 0.723; in [20], -0.109. The z-score in assay [8] is -1.13 (inactive); in assay [12], 0.837 (inactive); in assay [13], 0.468 (inactive); in assay [14], 4.03 (inactive); in assay [16], 2.05 (inactive).

`C[C@]12C(=O)N(CCCCCO)[C@@H]3C(=O)N(c4ccc(Cl)cc4)CC=CC31O[C@@H]1/C=C\CCCOC(=O)C12` (stereo not given in full): the composite z-score in assay [1] was 0.302; in assay [2], -1.54; in assay [3], -0.221; in assay [4] it was -1.14; in assay [5], -0.76; in assay [6], -0.254. Besides, the composite z-score in assay [7] is 0.655; in assay [9], -0.733; in assay [10], -0.28; in assay [11], -1.37; in [15], -1.43; in [17], -0.0986. Besides, the composite z-score in assay [18] was -0.757; in assay [19] it was -0.0346; in [20], -0.172. The z-score in assay [8] is 0.803 (inactive); in assay [12], -0.299 (inactive); in assay [13], -1.14 (inactive); in [14], -0.637 (inactive); in assay [16], -1.25 (inactive).

For `COC(=O)C(CC#Cc1ccc2c(c1)[C@]1(C(=O)N2)[C@H](c2ccc(O)cc2)N2[C@H](c3ccccc3)[C@H](c3ccccc3)OC(=O)[C@H]2[C@@H]1C(N)=O)C(=O)OC`, the composite z-score is 0.659 in assay [1]; -0.392 in [2]; -0.168 in [3]; -1.89 in [4]; -1.06 in assay [5]; -0.605 in assay [6]. The composite z-score in assay [7] was -0.777; in assay [9], -0.611; in [10], -0.245; in assay [11], -1.37; in assay [15], -0.759; in [17] it was -0.189. In addition, the composite z-score in assay [18] was -2.58; in [19], -1.06; in [20], 0.162. Further, the z-score in [8] was -0.719 (inactive); in [12], -0.731 (inactive); in [13] it was -0.55 (inactive); in assay [14], -0.438 (inactive); in assay [16] it was 2.23 (inactive).

Take `[N-]=[N+]=Nc1ccccc1[C@H]1OC(c2ccc(OCCCO)cc2)=N[C@@]1(Cc1ccccc1)C(=O)NCc1ccccc1`: the composite z-score in [1] is -0.274; in assay [2], -0.357; in assay [3], 0.0722; in assay [4], 0.639; in assay [5], 1.12; in assay [6] it was 0.883. The composite z-score in assay [7] was 0.567; in assay [9] it was 0.686; in [10] it was 0.0373; in assay [11] it was 1.57; in assay [15], 2.79; in [17], -0.0192. Besides, the results for the composite z-score in assay [18], in assay [19] and in [20] were 0.641, 1.04 and -0.0066, respectively. The z-score was -1.55 (inactive) in [8]; -2.78 (inactive) in [12]; -2.1 (inactive) in assay [13]; 1.12 (inactive) in assay [14]; 1.81 (inactive) in assay [16].

`COCCOC(=O)N1C(=O)[C@@]2(c3cc(C#CCCO)ccc31)[C@H](c1ccc(OCCO)cc1)N1[C@H](c3ccccc3)[C@H](c3ccccc3)OC(=O)[C@H]1[C@@H]2C(=O)N1CCc2cc(OC)c(OC)cc2C1`: the composite z-score in [1] is -0.392; in assay [2] it was 0.444; in assay [3], -0.0732; in assay [4], 0.375; in assay [5] it was 0.921; in assay [6] it was 0.635. Moreover, the composite z-score is 1.25 in [7]; 0.159 in assay [9]; -0.0618 in assay [10]; 1.55 in assay [11]; 2.48 in assay [15]; 0.022 in assay [17]. The results for the composite z-score in assay [18], in assay [19] and in assay [20] were 1.05, 1.13 and 0.0365, respectively. The z-score was -0.355 (inactive) in assay [8]; 2.59 (inactive) in [12]; 1.28 (inactive) in assay [13]; 4.19 (inactive) in assay [14]; 0.37 (inactive) in assay [16].

With `Cc1ccccc1C(O)C1C=CC2C(=O)N(C)C(=O)C2N1Nc1ccc([N+](=O)[O-])cc1[N+](=O)[O-]` (stereo not given), the composite z-score was -0.0166 in assay [1]; 0.14 in assay [2]; 0.084 in assay [3]; 0.922 in [4]; 1.65 in [5]; 1.65 in assay [6]. Besides, the composite z-score in assay [7] was 1.27; in assay [9] it was 1.59; in assay [10] it was -0.0645; in assay [11], 1.56; in assay [15] it was 3.45; in assay [17], 0.25. The figures for the composite z-score in [18], in assay [19] and in assay [20] were 0.17, 1.08 and 0.0801, respectively. Moreover, the z-score in [8] is 0.248 (inactive); in assay [12], 0.426 (inactive); in [13], 0.73 (inactive); in assay [14] it was 0.969 (inactive); in [16] it was -1.24 (inactive).

The values above are taken from PubChem BioAssay.
